Experimental data: PubChem BioAssay AID1159580 (chemical genetic matrix, 2015)
Where “and” joins values, the source holds several entries; their conditions need not be identical. Equal values may be shown once. Hit rate of the full screen: of about 5,500 compounds, about 2,000 (36%) were called active. Inconclusive results (about 18%) are left out. Cut-off read from the data, not from the text of the source: active = normalized growth mostly below about 0.91 (no sharp cut-off); inconclusive = no clear call, values can overlap the other calls; inactive = mostly above about 0.92. This is one part of the list.

Test: chemical genetic growth profiling, strain panel (AID 1159580);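 note: tested at 20 µM; growth read once vehicle control cultures reached saturation at 30 °C; 1 = growth at the plate median or of vehicle wells; lower values mean less growth of the strain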
Settings: growth OD

Measured: normalized growth

CNCCCN1c2ccccc2CCc2ccccc21
inactive: S. cerevisiae deletion strains, locus YKL009W, strain mrt4, active compounds read low 1 | S. cerevisiae deletion strains, locus YKL068W, active compounds read low 1 | S. cerevisiae deletion strains, locus YKL085W, strain MDH1 (second series), active compounds read low 1.04 | S. cerevisiae deletion strains, locus YKL085W, strain MDH1, active compounds read low 1.04 | S. cerevisiae deletion strains, locus YKL160W, strain elf1, active compounds read low 1.03 | S. cerevisiae deletion strains, locus YKL190W, strain CNB1, active compounds read low 1 | S. cerevisiae deletion strains, locus YKR001C, strain vps1, active compounds read low 0.997 | S. cerevisiae deletion strains, locus YKR026C, strain gcn3, active compounds read low 1.01 | S. cerevisiae deletion strains, locus YKR091W, strain srl3, active compounds read low 1.01 | S. cerevisiae deletion strains, locus YLL001W, strain dnm1, active compounds read low 1.03 | S. cerevisiae deletion strains, locus YLL026W, active compounds read low 1.03 | S. cerevisiae deletion strains, locus YLL041C, strain sdh2, active compounds read low 1.01 | S. cerevisiae deletion strains, locus YLR027C, strain aat2, active compounds read low 1.03 | S. cerevisiae deletion strains, locus YLR039C, strain RIC1, active compounds read low 1.22 | S. cerevisiae deletion strains, locus YLR058C, strain SHM2, active compounds read low 1.01 | S. cerevisiae deletion strains, locus YLR102C, strain apc9, active compounds read low 1 | S. cerevisiae deletion strains, locus YLR113W, strain HOG1, active compounds read low 1.02 | S. cerevisiae deletion strains, locus YLR221C, strain rsa3, active compounds read low 0.978 | S. cerevisiae deletion strains, locus YLR258W, strain gsy2, active compounds read low 1 | S. cerevisiae deletion strains, locus YLR262C, strain YPT6 (second series), active compounds read low 1.09 | S. cerevisiae deletion strains, locus YLR262C, strain YPT6, active compounds read low 1.16 | S. cerevisiae deletion strains, locus YLR268W, strain sec22, active compounds read low 0.988 | S. cerevisiae deletion strains, locus YLR320W, strain mms22, active compounds read low 0.987 | S. cerevisiae deletion strains, locus YLR330W, strain CHS5, active compounds read low 1.01 | S. cerevisiae deletion strains, locus YLR342W, strain FKS1 (second series), active compounds read low 0.997 | S. cerevisiae deletion strains, locus YLR342W, strain FKS1, active compounds read low 1.04 | S. cerevisiae deletion strains, locus YLR357W, strain rsc2, active compounds read low 0.985 | S. cerevisiae deletion strains, locus YLR370C, strain arc18, active compounds read low 1.02 | S. cerevisiae deletion strains, locus YLR371W, strain rom2, active compounds read low 0.988 | S. cerevisiae deletion strains, locus YLR384C, strain iki3, active compounds read low 1.01 | S. cerevisiae deletion strains, locus YLR418C, strain cdc73, active compounds read low 0.938 | S. cerevisiae deletion strains, locus YML016C, strain PPZ1, active compounds read low 0.997 | S. cerevisiae deletion strains, locus YML032C, strain rad52, active compounds read low 0.999 | S. cerevisiae deletion strains, locus YML120C, strain ndi1, active compounds read low 1.04 | S. cerevisiae deletion strains, locus YML124C, strain tub3, active compounds read low 1 | S. cerevisiae deletion strains, locus YMR058W, strain fet3, active compounds read low 1.02 | S. cerevisiae deletion strains, locus YMR078C, strain ctf18, active compounds read low 1 | S. cerevisiae deletion strains, locus YMR125W, strain sto1, active compounds read low 0.985 | S. cerevisiae deletion strains, locus YMR129W, active compounds read low 1.01 | S. cerevisiae deletion strains, locus YMR205C, strain PFK2, active compounds read low 1.04 | S. cerevisiae deletion strains, locus YMR223W, strain ubp8, active compounds read low 0.983 | S. cerevisiae deletion strains, locus YMR231W, strain pep5, active compounds read low 1.01 | S. cerevisiae deletion strains, locus YMR263W, strain SAP30, active compounds read low 0.997 | S. cerevisiae deletion strains, locus YMR307W, strain GAS1, active compounds read low 1.1 and 0.99 | S. cerevisiae deletion strains, locus YNL067W, strain RPL9B, active compounds read low 0.998 | S. cerevisiae deletion strains, locus YNL071W, strain lat1, active compounds read low 0.994 | S. cerevisiae deletion strains, locus YNL128W, strain TEP1, active compounds read low 1.02 | S. cerevisiae deletion strains, locus YNL153C, strain GIM3, active compounds read low 0.989 | S. cerevisiae deletion strains, locus YNL175C, strain NOP13, active compounds read low 1 | S. cerevisiae deletion strains, locus YNL183C, strain NPR1, active compounds read low 0.959 | S. cerevisiae deletion strains, locus YNL197C, strain WHI3, active compounds read low 1 | S. cerevisiae deletion strains, locus YNL209W, strain ssb2, active compounds read low 1 | S. cerevisiae deletion strains, locus YNL224C, strain SQS1, active compounds read low 0.998 | S. cerevisiae deletion strains, locus YNL233W, strain BNI4, active compounds read low 0.985 | S. cerevisiae deletion strains, locus YNL248C, strain rpa49, active compounds read low 0.995 | S. cerevisiae deletion strains, locus YNL250W, strain rad50, active compounds read low 1.01 | S. cerevisiae deletion strains, locus YNL271C, strain bni1, active compounds read low 0.998 | S. cerevisiae deletion strains, locus YNL298W, strain CLA4, active compounds read low 0.998 | S. cerevisiae deletion strains, locus YNL307C, strain MCK1, active compounds read low 1 | S. cerevisiae deletion strains, locus YNL322C, strain KRE1 (second series), active compounds read low 1.02 | S. cerevisiae deletion strains, locus YNL322C, strain KRE1, active compounds read low 1.01 and 0.993 | S. cerevisiae deletion strains, locus YNR049C, strain mso1, active compounds read low 1.01 | S. cerevisiae deletion strains, locus YNR052C, strain pop2, active compounds read low 1.01 | S. cerevisiae deletion strains, locus YOL012C, strain htz1 0.655 | S. cerevisiae deletion strains, locus YOL147C, strain pex11, active compounds read low 1 | S. cerevisiae deletion strains, locus YOR001W, strain rrp6, active compounds read low 1.02 | S. cerevisiae deletion strains, locus YOR061W, strain CKA2, active compounds read low 1.01 | S. cerevisiae deletion strains, locus YOR069W, strain VPS5, active compounds read low 1.01 | S. cerevisiae deletion strains, locus YOR070C, strain gyp1, active compounds read low 1.01 | S. cerevisiae deletion strains, locus YOR080W, strain dia2, active compounds read low 1.03 | S. cerevisiae deletion strains, locus YOR083W, strain WHI5 (second series), active compounds read low 1.03 | S. cerevisiae deletion strains, locus YOR083W, strain WHI5, active compounds read low 1.02 | S. cerevisiae deletion strains, locus YOR106W, strain vam3, active compounds read low 1.06 | S. cerevisiae deletion strains, locus YOR136W, strain idh2, active compounds read low 0.999 | S. cerevisiae deletion strains, locus YOR144C, strain elg1, active compounds read low 1 | S. cerevisiae deletion strains, locus YOR184W, strain ser1, active compounds read low 1.03 | S. cerevisiae deletion strains, locus YOR231W, strain MKK1, active compounds read low 1.01 | S. cerevisiae deletion strains, locus YOR265W, strain rbl2, active compounds read low 1.02 | S. cerevisiae deletion strains, locus YOR270C, strain vph1, active compounds read low 0.961 | S. cerevisiae deletion strains, locus YOR290C, strain snf2, active compounds read low 0.981 | S. cerevisiae deletion strains, locus YOR316C, strain cot1, active compounds read low 1.01 | S. cerevisiae deletion strains, locus YPL051W, strain arl3, active compounds read low 1.01 | S. cerevisiae deletion strains, locus YPL055C, strain LGE1, active compounds read low 0.96 | S. cerevisiae deletion strains, locus YPL078C, strain atp4, active compounds read low 1.05 | S. cerevisiae deletion strains, locus YPL106C, strain sse1, active compounds read low 1.04 | S. cerevisiae deletion strains, locus YPL240C, strain hsp82, active compounds read low 1.01 | S. cerevisiae deletion strains, locus YPL241C, strain CIN2, active compounds read low 1.01 and 0.994 | S. cerevisiae deletion strains, locus YPL256C, strain CLN2, active compounds read low 1.01 | S. cerevisiae deletion strains, locus YPR119W, strain clb2, active compounds read low 1 | S. cerevisiae deletion strains, locus YPR141C, strain kar3, active compounds read low 1 | S. cerevisiae deletion strains, locus YPR163C, strain tif3, active compounds read low 0.989 | S. cerevisiae deletion strains, locus YPR167C, strain met16, active compounds read low 1.01 | S. cerevisiae deletion strains, strain wtn01, active compounds read low 0.985 | S. cerevisiae strains, strain wild type, active compounds read low 1.01
